# Data: PubChem BioAssay (NCI)
# This is part of a sample that, as a whole, favours compounds with a hit. Of some 83,000 tested, about 20% had one in any assay.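 Treatment: one concentration, 48 hours, 96-well format. Scoring: percent growth, with anything below 10 considered active.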 Unmarked numbers belong to inactive results. Activity calls are given as the source filed them.
# Tested on: SK-MEL-28 melanoma
# Assay: NCI-60 one-dose screen, 48 h (100 = growth as untreated, 0 = no growth, -100 = all killed)
# Conditions: 10 µM unless noted
row,SMILES,growth
1,CC(=O)Nc1ccc2c(c1)c(NC(C)=O)nn2C(=O)Nc1ccc(Cc2ccccc2)cc1,141%
2,Cc1ccc2c(c1)O/C(=C\c1cccc(OCC(=O)c3ccccc3)c1)C2=O,110%
3,Nc1nc(SCc2ccccc2)c2ncn(C3CCCC3)c2n1,141%
4,Cn1c2ccccc2c2c3c(c4c5ccccc5n(CCCCCC#N)c4c21)C(=O)N(O)C3=O,6.74% (active)
5,CCN(CC)Cc1cc(Nc2c3ccc(Cl)cc3nc3c(C)cccc23)ccc1O,-65.5% (active)
6,CS(=O)(=O)c1ccc(-c2cnc3ccc(-c4cccc(S(C)(=O)=O)c4)nn23)cc1,52.5%
7,COc1ccc(CCN2CCCn3c2nc2ccccc2c3=O)cc1,49.6%
8,CC#CC#Cc1cccc(=O)o1,23.9%
9,c1ccc2c(Nc3cccc4ccccc34)cccc2c1,61.5%
10,c1ccc(CSc2ncnc3nc[nH]c23)nc1,128%
11,O=C(O)c1cccnc1Br,112%
12,COc1ccc(-c2cc(-c3cccnc3)nc3sc4c(=O)n(-c5ccc(C)cc5)cnc4c23)cc1OC,89.3%
13,CNC(=O)c1cc(Oc2ccc3nc(NC(=O)Nc4ccc(CN5CCOCC5)c(C(F)(F)F)c4)sc3c2)ccn1,25.1%
14,CCN(CC)CCCC(C)NCCCNc1cccc2cccnc12 (centres undefined),123%
15,CCCCN(CCCC)Cc1c(C)[nH]c2cc(OC)ccc2c1=O,112%
16,O=C1C[C@H](Sc2nc(-c3ccc(F)cc3)cc(C(F)(F)F)n2)[C@H]2CO[C@@H]1O2,105%
17,CCCCOc1ccc(NC(=O)n2nc(NC(C)=O)c3cc(NC(C)=O)ccc32)cc1,126%
18,CSc1ncnc2c1ncn2C1CCCO1 (centres undefined),141%
19,Oc1ccccc1N=Cc1c(O)ccc2ccccc12,113%
20,Cn1c2ccccc2c2c3[nH]c(=O)[nH]c(=O)c3c3c4ccccc4n(C)c3c21,27.2%

row,SMILES,growth
1,CCOC(=O)c1c2ncccc2n2c(=O)n(-c3ccc(Cl)cc3)nnc12,115%
2,O=C(COc1cccc(/C=C2/Oc3ccccc3C2=O)c1)Nc1nccs1,124%
3,NS(=O)(=O)c1ccc(Nc2nc3n[nH]c(Nc4ccccc4)c3c(=O)[nH]2)cc1,111%
4,OCCNCCNc1c2ccccc2nc2ccccc12,114%
5,COc1ccc(OCC(=O)Nc2ccc(-c3nc4ccccc4s3)cc2C)cc1,107%
6,CCCCNP1(NCCCC)=NP(NCCCC)(NCCCC)=NP(NCCCC)(NCCCC)=NP(NCCCC)(NCCCC)=N1,37.4%
7,COCCCN=C(N)c1ccc(NC(=O)c2ccc(C(=O)Nc3ccc(C(N)=NCCCOC)cc3)cc2)cc1,226%
8,Cn1c2ccccc2c2c3c(c4c5ccccc5[nH]c4c21)C(=O)N(N)C3=O,66.5%
9,CCN(CC)Cc1cc(Nc2c3ccccc3nc3cc(Cl)ccc23)ccc1O,-79.3% (active)
10,COc1nc2c(cc1S(=O)(=O)c1ccccc1)CCc1c-2cnn1-c1ccc(Cl)cc1,88.8%
11,CN(CC(=O)N(Cc1ccc(C2CCCCC2)cc1)c1ccc(C(=O)NO)cc1)S(=O)(=O)c1c(F)c(F)c(F)c(F)c1F,86.8%
12,COc1cc(-c2nc3ccccc3s2)ccc1NC(=O)COc1ccc(Cl)cc1,58.6%
13,CSc1[nH]c2ncnc(N)c2c1C#N,120%
14,O=C1Nc2c(ccc(Cl)c2Cl)/C1=C/c1cc(Br)c(O)c(Br)c1,58.3%
15,NS(=O)(=O)N(c1cc(C(F)(F)F)cc(C(F)(F)F)c1)C1CCN(Cc2ccc(F)cc2)CC1,82.1%
16,COc1nc2c(cc1S(=O)(=O)c1ccccc1)CCc1c-2cnn1Cc1ccccc1,92.3%
17,CN1CCN(Cc2ccc(NC(=O)c3[nH]ncc3Nc3ccnc4ccsc34)cc2)CC1,54.9%
18,CC1(C)CC(C(=O)OCCCCCCCCCCC[P+](c2ccccc2)(c2ccccc2)c2ccccc2)C(C)(C)N1O (centres undefined),-95.2% (active)
19,C=CC[N+]1(CC)CCN=C1CCCCCCCCCCCCCCCCC (centres undefined),-76.1% (active)
